Assay results from PubChem BioAssay (Tox21).
Records with an inconclusive call do not appear. Activity calls are given as the source filed them. Unless noted, calls follow the shape of the dose curve; as a rule, active = well fitted curve in the direction sought with a large enough effect in the repeat runs; inconclusive = weak or mixed curves; inactive = no such curve, though single readings can be large; an effect the other way counts as inactive or inconclusive.

Assays:
[1] = target: Estrogen receptor beta (Homo sapiens) (UniProt Q92731); test: qHTS assay to identify small molecule agonists of the estrogen receptor beta (ER-beta) signaling pathway (AID 1259377; active = well fitted activation curve with a large enough effect in the signal ratio in the repeat runs, not every such curve was filed as active; the % refers to the signal ratio)
Sequence of Estrogen receptor beta (Homo sapiens) (Q92731 whole entry, looked up): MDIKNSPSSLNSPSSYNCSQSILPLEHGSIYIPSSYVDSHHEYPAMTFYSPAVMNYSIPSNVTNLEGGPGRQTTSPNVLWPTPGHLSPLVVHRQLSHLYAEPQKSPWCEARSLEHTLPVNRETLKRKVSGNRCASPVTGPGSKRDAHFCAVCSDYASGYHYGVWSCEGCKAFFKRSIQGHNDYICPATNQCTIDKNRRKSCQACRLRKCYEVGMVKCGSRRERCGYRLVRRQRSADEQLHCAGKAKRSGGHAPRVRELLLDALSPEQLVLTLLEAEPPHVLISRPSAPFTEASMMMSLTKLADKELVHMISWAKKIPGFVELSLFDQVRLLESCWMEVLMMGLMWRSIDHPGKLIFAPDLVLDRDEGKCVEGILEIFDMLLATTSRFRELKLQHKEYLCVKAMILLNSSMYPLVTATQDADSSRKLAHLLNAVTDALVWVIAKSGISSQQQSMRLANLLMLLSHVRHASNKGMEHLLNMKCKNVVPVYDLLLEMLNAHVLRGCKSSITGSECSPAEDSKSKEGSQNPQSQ
Procedure, shortened: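 ER-beta-UAS-bla HEK293T cells in medium with 2% charcoal-stripped FBS were exposed to compounds for 16 h at 37C. Beta-lactamase reporter activity was read as fluorescence after 2 h with LiveBLAzer B/G FRET substrate at room temperature.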

[2] = target: Estrogen receptor beta (Homo sapiens) (UniProt Q92731); test: qHTS assay to identify small molecule antagonists of the estrogen receptor beta (ER-beta) signaling pathway (AID 1259378; active = well fitted inhibition curve with a large enough effect in the signal ratio in the repeat runs, not every such curve was filed as active; the % refers to the signal ratio)
Procedure, shortened: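 Antagonist mode: compounds added to beta-lactamase reporter HEK293T ER-beta-UAS cells stimulated with E2 (1nM final), 16 hr at 37C. LiveBLAzer B/G FRET substrate, 2 hours room temperature, fluorescence read-out.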

[3] = qHTS assay to identify small molecule agonists of the androgen receptor (AR) signaling pathway in the presence of an antagonist - cell viability counter screen (AID 1259379); also: series mostly up to about 92 µM; nearly all actives have a fitted effect of over 25% in size
Procedure, shortened: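 MDA-kb2 human breast carcinoma cells (stable MMTV-luciferase, AR/GR responsive) were seeded 3,000 cells/well, pre-incubated 5 hr at 37C without CO2, then given 3.0uM nilutamide and compounds at 15 concentrations for 16 hr. Viability was read by CellTiter-Fluor fluorescence.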

[4] = qHTS assay to identify small molecule agonists of the estrogen receptor beta (ER-beta) signaling pathway - cell viability counter screen (AID 1259380); also: nearly all actives have a fitted effect of over 30% in size; also: potency is read from the fitted curve at half-maximal effect
Procedure, shortened: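 ER-beta-UAS-bla HEK293T cells in medium with 2% charcoal-stripped FBS were preincubated 6 hr at 37C, dosed with compound in DMSO for 16 hr, then after the bla read, CellTiter-Glo was added for 30 min at room temperature; luminescence recorded.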

[5] = qHTS assay to identify small molecule antagonists of the estrogen receptor beta (ER-beta) signaling pathway - cell viability counter screen (AID 1259382);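 also: HEK293T cells carrying ER-beta-UAS-bla reporter stimulated with estradiol; series mostly up to about 92 µM; nearly all actives have a fitted effect of over 55% in size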
Procedure, shortened: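 ER-beta-UAS-bla HEK293T cells (2,000/well, 2% charcoal-stripped FBS) were pre-incubated 6 hr at 37C, then given compound plus 1nM final 17-beta-estradiol for 16 hr. Viability was read in the same wells by CellTiter-Glo luminescence after 30 min at room temperature.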

[6] = qHTS assay to identify small molecule agonists or antagonists of the thyroid stimulating hormone receptor (TSHR) signaling pathway - wild type cell line counter screen (AID 1259384; calls by dose curve)
Procedure, shortened: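 Counter screen in untransfected Hek293: compounds (15-point titration, triplicate) plus phosphodiesterase inhibitor Ro20-1724 added after 18 h plating; 30 min RT. Intracellular cAMP via competitive d2/cryptate immunoassay, 1 h incubation.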

[7] = target: Thyrotropin receptor (Homo sapiens) (UniProt P16473); test: qHTS assay to identify small molecule antagonists of the thyroid stimulating hormone receptor (TSHR) signaling pathway (AID 1259385; calls by dose curve; also: nearly all actives have a fitted effect of over 20% in size)
Sequence of Thyrotropin receptor (Homo sapiens) (P16473 whole entry, looked up): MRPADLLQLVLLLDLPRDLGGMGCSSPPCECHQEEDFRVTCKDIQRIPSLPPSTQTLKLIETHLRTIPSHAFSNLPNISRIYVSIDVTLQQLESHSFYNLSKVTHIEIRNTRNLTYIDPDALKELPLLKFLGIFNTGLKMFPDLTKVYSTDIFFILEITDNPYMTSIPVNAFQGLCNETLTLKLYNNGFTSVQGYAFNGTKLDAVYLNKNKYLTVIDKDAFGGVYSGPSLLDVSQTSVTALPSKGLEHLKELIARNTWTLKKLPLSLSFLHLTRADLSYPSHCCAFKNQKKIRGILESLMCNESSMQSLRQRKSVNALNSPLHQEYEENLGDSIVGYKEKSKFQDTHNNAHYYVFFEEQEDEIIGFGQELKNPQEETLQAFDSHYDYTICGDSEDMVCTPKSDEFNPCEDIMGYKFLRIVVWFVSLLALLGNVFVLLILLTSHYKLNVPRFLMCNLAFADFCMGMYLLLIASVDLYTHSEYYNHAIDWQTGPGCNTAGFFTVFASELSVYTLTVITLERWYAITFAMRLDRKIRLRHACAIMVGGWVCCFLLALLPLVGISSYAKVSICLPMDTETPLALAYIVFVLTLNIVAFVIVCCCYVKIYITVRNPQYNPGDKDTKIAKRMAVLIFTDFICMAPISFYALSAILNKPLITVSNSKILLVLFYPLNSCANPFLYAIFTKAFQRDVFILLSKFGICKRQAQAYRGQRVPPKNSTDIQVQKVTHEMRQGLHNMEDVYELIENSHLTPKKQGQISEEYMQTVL
Procedure, shortened: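 Antagonist mode: compound-treated TSHR-expressing HEK293 cells were stimulated with 1.5 ng/mL TSH (final) in presence of Ro20-1724 for 30 min at RT. HTRF cAMP detection after 1 h; each compound tested at 15 concentrations, triplicate.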

[8] = qHTS assay to identify small molecule agonists of the estrogen receptor alpha (ER-alpha) signaling pathway in the presence of an antagonist - cell viability counter screen (AID 1259386);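 also: series mostly up to about 92 µM; cells exposed to compounds for 22 h at 37 °C before the viability read; nearly all actives have a fitted effect of over 30% in size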
Procedure, shortened: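 VM7Luc4E2 cells (endogenous full-length ER-alpha, 4×ERE-luciferase) were held 5 days in phenol red-free medium with 10% charcoal-stripped FBS, plated, then given 10.0nM ICI-182,780 and compounds at 15 concentrations for 22hr at 37C; viability read by CellTiter-Fluor fluorescence.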

[9] = target: Progesterone receptor (Homo sapiens) (UniProt P06401); test: qHTS assay to identify small molecule agonists of the progesterone receptor (PR) signaling pathway (AID 1346784; calls by dose curve; also: nearly all actives have a fitted effect of over 30% in size)
Sequence of Progesterone receptor (Homo sapiens) (P06401 whole entry, looked up): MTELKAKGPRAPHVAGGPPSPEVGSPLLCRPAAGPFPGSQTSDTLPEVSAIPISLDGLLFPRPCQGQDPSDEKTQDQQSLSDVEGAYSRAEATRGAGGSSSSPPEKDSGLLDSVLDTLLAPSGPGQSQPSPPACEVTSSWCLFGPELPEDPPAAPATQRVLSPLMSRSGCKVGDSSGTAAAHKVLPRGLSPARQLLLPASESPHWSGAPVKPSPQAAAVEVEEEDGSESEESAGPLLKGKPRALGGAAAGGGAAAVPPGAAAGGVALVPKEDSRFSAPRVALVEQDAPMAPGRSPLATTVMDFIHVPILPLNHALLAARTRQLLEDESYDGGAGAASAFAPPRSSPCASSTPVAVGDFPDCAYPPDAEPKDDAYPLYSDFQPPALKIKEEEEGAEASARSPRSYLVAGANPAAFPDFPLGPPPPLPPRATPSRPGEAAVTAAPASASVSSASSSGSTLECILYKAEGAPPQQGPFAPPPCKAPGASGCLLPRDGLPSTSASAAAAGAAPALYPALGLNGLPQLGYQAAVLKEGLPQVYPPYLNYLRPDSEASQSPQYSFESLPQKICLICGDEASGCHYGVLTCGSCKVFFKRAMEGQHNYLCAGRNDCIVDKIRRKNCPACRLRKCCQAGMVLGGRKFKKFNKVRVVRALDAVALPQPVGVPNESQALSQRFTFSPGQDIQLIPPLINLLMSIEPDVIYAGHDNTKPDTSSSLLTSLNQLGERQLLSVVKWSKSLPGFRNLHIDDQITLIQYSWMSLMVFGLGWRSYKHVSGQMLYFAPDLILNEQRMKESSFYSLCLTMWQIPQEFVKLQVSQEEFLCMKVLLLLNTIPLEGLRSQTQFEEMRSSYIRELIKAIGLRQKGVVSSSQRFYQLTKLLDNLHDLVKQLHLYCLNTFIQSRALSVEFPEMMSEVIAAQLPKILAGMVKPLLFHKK
Procedure, shortened: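 PR-UAS-bla HEK 293T cells (beta-lactamase reporter under UAS) in 2% charcoal-stripped FBS, dosed with 23 nL compound after 6 hr, incubated 16hr at 37C. LiveBLAzer B/G FRET substrate added, fluorescence read after 2 hours.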

[10] = target: Progesterone receptor (Homo sapiens) (UniProt P06401); test: qHTS assay to identify small molecule antagonists of the progesterone receptor (PR) signaling pathway (AID 1346795; active = well fitted inhibition curve with a large enough effect in the signal ratio in the repeat runs, not every such curve was filed as active; the % refers to the signal ratio; also: potency is read from the fitted curve at half-maximal effect)
Procedure, shortened: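 PR-UAS-bla HEK293T cells with beta-lactamase reporter under UAS control, in 2% charcoal-stripped FBS, treated with compounds plus 1 nM promegestone (R5020, final) for 16 hr at 37C. Read-out: FRET beta-lactamase substrate fluorescence after 2 hr at room temperature.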

[11] = qHTS assay to identify small molecule antagonists of the progesterone receptor (PR) signaling pathway - cell viability counter screen (AID 1346798); also: series mostly up to about 92 µM; nearly all actives have a fitted effect of over 50% in size
Procedure, shortened: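 PR-UAS-bla HEK293T cells, 3,000/well in 2% charcoal-stripped FBS medium, dosed with compounds plus R5020 agonist and incubated 16 h at 37C. Viability then measured in the same wells by CellTiter-Glo luminescence after 30 min at RT.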

[12] = qHTS assay to identify small molecule agonists of the progesterone receptor (PR) signaling pathway - cell viability counter screen (AID 1346799; calls by dose curve; also: nearly all actives have a fitted effect of over 45% in size)
Procedure, shortened: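 Counter screen in the PR-UAS-bla HEK293T wells (2% charcoal-stripped FBS, 16 h compound exposure at 37 C) after the bla read. CellTiter-Glo added, 30 min at room temperature, luminescence read as cell viability.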

[13] = qHTS assay to identify small molecule antagonists of the TGF-beta/Smad signaling pathway - cell viability counter screen (AID 1346824); also: nearly all actives have a fitted effect of over 50% in size
Procedure, shortened: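 Cytotoxicity counter-screen run in the same wells as the beta-lactamase Smad reporter read: CellTiter-Glo luminescence after 30 min at room temperature. HEK 293T SBE-bla cells had 5 hr compound exposure at 37 C with TGF-beta1 (0.25 ng/mL stock).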

[14] = qHTS assay to identify small molecule agonists of the TGF-beta/Smad signaling pathway - cell viability counter screen (AID 1346829); also: top concentration of the series differs between compounds; nearly all actives have a fitted effect of over 45% in size
Procedure, shortened: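 In parallel with the Smad reporter read, viability of HEK 293T cells stably carrying SBE-bla is quantified by ATP luminescence following 5 hr compound treatment.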

[15] = qHTS assay to identify small molecule agonists of the TGF-beta/Smad signaling pathway (AID 1346859; active = well fitted activation curve with a large enough effect in the signal ratio in the repeat runs, not every such curve was filed as active; the % refers to the signal ratio; also: series mostly up to about 77 µM)
Procedure, shortened: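 SBE-bla HEK293T cells plated overnight, then compound exposure for 5 h at 37 C. Beta-lactamase reporter read with LiveBLAzer B/G FRET substrate after 2 h at room temperature, fluorescence at 405 nm excitation, 460/530 nm emission.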

[16] = target: Estrogen receptor (Homo sapiens) (UniProt P03372); test: qHTS assay to identify small molecule agonists of the estrogen receptor alpha (ER-alpha) signaling pathway in the presence of an antagonist (AID 1259383; calls by dose curve; also: top concentration of the series differs between compounds; nearly all actives have a fitted effect of over 15% in size)
Sequence of Estrogen receptor (Homo sapiens) (P03372 whole entry, looked up): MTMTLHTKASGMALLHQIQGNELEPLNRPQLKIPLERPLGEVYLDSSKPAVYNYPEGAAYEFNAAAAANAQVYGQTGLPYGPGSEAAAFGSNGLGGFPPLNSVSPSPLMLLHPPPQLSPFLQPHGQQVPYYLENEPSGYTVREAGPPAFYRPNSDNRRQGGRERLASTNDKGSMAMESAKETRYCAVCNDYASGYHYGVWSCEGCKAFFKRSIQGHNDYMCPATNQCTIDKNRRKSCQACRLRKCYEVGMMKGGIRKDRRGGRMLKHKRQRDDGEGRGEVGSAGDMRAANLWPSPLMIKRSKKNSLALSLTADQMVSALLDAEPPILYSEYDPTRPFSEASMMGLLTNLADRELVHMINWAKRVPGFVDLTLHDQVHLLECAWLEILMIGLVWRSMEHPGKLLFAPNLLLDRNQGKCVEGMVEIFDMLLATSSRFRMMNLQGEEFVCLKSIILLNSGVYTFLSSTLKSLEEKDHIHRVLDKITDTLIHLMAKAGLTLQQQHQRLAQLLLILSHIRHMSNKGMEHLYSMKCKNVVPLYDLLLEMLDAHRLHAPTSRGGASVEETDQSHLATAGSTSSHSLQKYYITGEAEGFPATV
Procedure, shortened: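 VM7Luc4E2 cells (endogenous full-length ER-alpha, 4×ERE-luciferase) were precultured 5 days in phenol red-free medium with 10% charcoal-stripped FBS, given 10.0nM ICI-182,780 (final), then treated with compounds at 15 concentrations for 22hr at 37C; luminescence read with ONE-Glo.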

[17] = target: Thyrotropin-releasing hormone receptor (Homo sapiens) (UniProt P34981); test: qHTS assay to identify small molecule antagonists of the thyrotropin-releasing hormone receptor (TRHR) signaling pathway (AID 1346877; active = well fitted inhibition curve with a large enough effect in the repeat runs, not every such curve was filed as active; also: series mostly up to about 51 µM)
Sequence of Thyrotropin-releasing hormone receptor (Homo sapiens) (P34981 whole entry, looked up): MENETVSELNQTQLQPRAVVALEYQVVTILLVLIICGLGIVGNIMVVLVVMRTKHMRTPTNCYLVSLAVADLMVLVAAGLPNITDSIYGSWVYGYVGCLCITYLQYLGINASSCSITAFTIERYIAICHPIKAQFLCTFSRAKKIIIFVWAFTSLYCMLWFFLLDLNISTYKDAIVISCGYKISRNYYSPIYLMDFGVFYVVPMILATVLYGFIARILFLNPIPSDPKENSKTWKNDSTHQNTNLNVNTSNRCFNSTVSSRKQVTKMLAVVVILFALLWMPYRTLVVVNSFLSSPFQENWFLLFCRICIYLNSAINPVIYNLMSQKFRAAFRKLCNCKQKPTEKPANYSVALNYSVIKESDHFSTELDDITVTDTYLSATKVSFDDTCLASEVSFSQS
Procedure, shortened: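 TRHR-expressing HEK293 cells were seeded, cultured 18 h at 37 °C, then loaded with calcium dye for 2 h. Compounds were pre-incubated 5 min at room temperature before 1 nM TRH (final) was added, and kinetic fluorescence was recorded for 3 min.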

[18] = qHTS assay to identify small molecule antagonists of the sonic hedgehog signaling (Shh) pathway (AID 1259369; calls by dose curve; also: nearly all actives have a fitted effect of over 45% in size)
Procedure, shortened: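 NIH/3T3-derived 3T3Gli1-Luc cells with stably integrated Gli1-Luc reporter were preincubated 4hr at 37 C, then given compounds in DMSO plus Shh conditioned medium and incubated 24hr. Firefly luciferase luminescence read after 30min reagent at room temperature.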

[19] = target: Androgen receptor (Homo sapiens) (UniProt P10275); test: qHTS assay to identify small molecule agonists of the androgen receptor (AR) signaling pathway in the presence of an antagonist (AID 1259381; calls by dose curve; also: nearly all actives have a fitted effect of over 15% in size)
Sequence of Androgen receptor (Homo sapiens) (P10275 whole entry, looked up): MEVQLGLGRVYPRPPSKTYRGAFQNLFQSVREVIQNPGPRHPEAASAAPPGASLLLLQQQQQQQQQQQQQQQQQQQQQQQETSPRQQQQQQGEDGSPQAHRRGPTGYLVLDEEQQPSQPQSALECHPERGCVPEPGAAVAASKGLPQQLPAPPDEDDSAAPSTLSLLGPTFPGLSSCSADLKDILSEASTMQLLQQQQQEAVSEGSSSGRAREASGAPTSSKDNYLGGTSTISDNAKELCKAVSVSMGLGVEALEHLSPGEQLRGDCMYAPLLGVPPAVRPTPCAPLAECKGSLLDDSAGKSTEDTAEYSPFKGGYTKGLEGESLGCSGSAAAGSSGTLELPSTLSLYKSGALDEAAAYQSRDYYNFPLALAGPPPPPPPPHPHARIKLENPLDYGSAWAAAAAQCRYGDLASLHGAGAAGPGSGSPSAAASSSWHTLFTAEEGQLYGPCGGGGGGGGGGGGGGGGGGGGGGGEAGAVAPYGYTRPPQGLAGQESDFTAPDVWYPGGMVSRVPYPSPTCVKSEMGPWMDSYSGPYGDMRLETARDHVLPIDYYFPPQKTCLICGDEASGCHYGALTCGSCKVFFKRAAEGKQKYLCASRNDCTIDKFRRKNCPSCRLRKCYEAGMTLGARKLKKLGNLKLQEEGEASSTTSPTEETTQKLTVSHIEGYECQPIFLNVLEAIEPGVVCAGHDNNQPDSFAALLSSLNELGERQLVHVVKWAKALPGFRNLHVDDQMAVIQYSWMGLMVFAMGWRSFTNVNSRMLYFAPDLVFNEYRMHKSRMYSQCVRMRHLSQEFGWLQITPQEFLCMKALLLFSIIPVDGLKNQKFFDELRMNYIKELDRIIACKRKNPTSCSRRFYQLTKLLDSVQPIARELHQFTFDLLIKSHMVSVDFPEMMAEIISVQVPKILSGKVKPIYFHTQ
Procedure, shortened: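 MDA-kb2 human breast carcinoma cells carrying an MMTV-luciferase reporter (AR- and GR-responsive) were treated with compounds at 15 concentrations plus 3.0uM final nilutamide for 16hr at 37C without CO2; luminescence was read after ONE-Glo addition.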

Measured: Potency

CC(C)CCCCCOC(=O)CCCCC(=O)OCCCCCC(C)C
not listed: [16] | [17] | [18] | [19]
inactive: all other assays above

COCCOC(=O)C1=C(C)NC(C)=C(C(=O)OC/C=C/c2ccccc2)C1c1cccc([N+](=O)[O-])c1 (stereo not drawn)
active: [10] 4.22 µM
not listed: [1] | [2] | [11] | [12] | [18] | [19]
inactive: all other assays above

OCCSc1ccccc1
active: [4] 19.3 µM
inactive: [18] | [3] | [6] | [7] | [8] | [9] | [13] | [14] | [15]

CCOC(=O)C(C)Oc1ccc(Oc2nc3ccc(Cl)cc3o2)cc1 (stereo not drawn)
not listed: [2] | [6] | [7] | [10] | [16]
inactive: all other assays above

O=C(O)c1ccccc1NCCc1ccccc1
not listed: [1] | [2] | [11] | [16] | [17] | [18]
inactive: all other assays above

C=C(C)C(=O)OCCOC(=O)CC(C)=O
not listed: [1] | [10] | [16] | [17] | [18] | [19]
inactive: all other assays above
